From paper PMC5540273 (PLoS ONE, 2017)

What was measured:
Conditions in all cases: concentration: 1 μM,replicates: in singlicate; n = 1
PIK3C2G = tested on: PIK3C2G
PIK3CA = tested on: PIK3CA
PIK3CB = tested on: PIK3CB
PIK3CD = tested on: PIK3CD
PIK3CG = tested on: PIK3CG
PIK4CB = tested on: T1, PIK4CB
T1 construct: gene PI4KB

PIKFYVE = tested on: PIKFYVE
PIM1 = tested on: PIM1
PIM2 = tested on: PIM2
PIM3 = tested on: PIM3
PIP5K1A = tested on: PIP5K1A
PIP5K1C = tested on: PIP5K1C
PIP5K2B = tested on: PIP5K2B
PIP5K2C = tested on: T2, PIP5K2C
T2 construct: gene PIP4K2C

PKAC-alpha = tested on: T3, PKAC-alpha
T3 construct: gene PRKACA

PKAC-beta = tested on: T4, PKAC-beta
T4 construct: gene PRKACB

PKMYT1 = tested on: PKMYT1
PKN1 = tested on: PKN1
PKN2 = tested on: PKN2
PLK1 = tested on: PLK1
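Note: KINOMEscan kinase panel screen.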

Row | Structure (SMILES) | %Inh (PIK3C2G) [%] | %Inh (PIK3CA) [%] | %Inh (PIK3CB) [%] | %Inh (PIK3CD) [%] | %Inh (PIK3CG) [%] | %Inh (PIK4CB) [%] | %Inh (PIKFYVE) [%] | %Inh (PIM1) [%] | %Inh (PIM2) [%] | %Inh (PIM3) [%] | %Inh (PIP5K1A) [%] | %Inh (PIP5K1C) [%] | %Inh (PIP5K2B) [%] | %Inh (PIP5K2C) [%] | %Inh (PKAC-alpha) [%] | %Inh (PKAC-beta) [%] | %Inh (PKMYT1) [%] | %Inh (PKN1) [%] | %Inh (PKN2) [%] | %Inh (PLK1) [%]
1 | COc1ccc(C[C@@H](CN)NC(=O)c2cc(Br)c(-c3ccnc4[nH]ccc34)s2)cc1.Cl.Cl [GSK1389063] | 0 | 0 | 52 | 2 | 0 | 19 | 0 | 34 | 0 | 6 | 46 | 30 | 64 | 59 | 99.7 | 99.7 | 0 | 95.8 | 90 | 0
2 | Cl.Oc1cc(-c2nc(-c3ccccc3)[nH]c2-c2ccncc2)ccc1Cl [SB-386023] | 19 | 0 | 14 | 0 | 0 | 14 | 87 | 0 | 3 | 0 | 30 | 0 | 16 | 0 | 5 | 1 | 0 | 0 | 33 | 1
3 | C[C@H]1Oc2cc(cnc2N)-c2c(nn(C)c2C#N)CN(C)C(=O)c2ccc(F)cc21 | 20 | 0 | 0 | 0 | 0 | 0 | 19 | 21 | 19 | 12 | 0 | 44 | 0 | 0 | 18 | 0 | 33 | 12 | 0 | 0
4 | CCN(CC)CCOc1ccc(Nc2ncc3cc(-c4c(Cl)cccc4Cl)c(=O)n(C)c3n2)cc1 [SB-601273] | 11 | 6 | 30 | 40 | 21 | 5 | 48 | 0 | 0 | 0 | 72 | 82 | 16 | 90.7 | 26 | 0 | 98.6 | 57 | 6 | 26
5 | CNC(=O)c1ccccc1Sc1ccc2c(/C=C/c3ccccn3)n[nH]c2c1 | 0 | 0 | 0 | 11 | 2 | 0 | 43 | 0 | 0 | 6 | 12 | 0 | 12 | 0 | 0 | 0 | 100 | 0 | 0 | 0
6 | Cc1n[nH]c2ccc(-c3cc(OC[C@@H](N)Cc4ccccc4)cnc3-c3ccoc3)cc12.O=C(O)C(F)(F)F.O=C(O)C(F)(F)F [GSK507358] | 0 | 0 | 0 | 0 | 0 | 0 | 8 | 29 | 90 | 47 | 0 | 38 | 41 | 31 | 98.9 | 98 | 0 | 33 | 9 | 3
7 | CN(C)CCOc1ccc(-c2cc(-c3c[nH]nc3-c3ccccn3)ccn2)cc1 [GW835314] | 5 | 0 | 11 | 2 | 0 | 36 | 0 | 13 | 0 | 0 | 0 | 16 | 26 | 8 | 10 | 0 | 0 | 100 | 3 | 42
8 | O=C(NCCNc1ccnc(NCc2ccc(F)cc2)n1)c1cc2ccccc2s1 [GSK1379944] | 0 | 0 | 0 | 0 | 0 | 5 | 0 | 0 | 0 | 0 | 0 | 100 | 20 | 12 | 7 | 14 | 74 | 0 | 0 | 0
9 | CC(C)Nc1cc(-c2ccc3c(N)n[nH]c3c2)nc(N)n1 [GSK2221681] | 0 | 0 | 0 | 0 | 0 | 7 | 0 | 15 | 0 | 0 | 56 | 28 | 32 | 0 | 0 | 0 | 0 | 29 | 0 | 0
